Assay results from PubChem BioAssay (NCATS).
Results filed as inconclusive are left out. Where a call stands in place of a potency, no number is given. Active and inactive are the calls of the source. Calls follow the shape of the dose curve; as a rule, active = well fitted cell-killing curve with a large enough effect; inconclusive = small, poorly fitted or top-dose-only effect; inactive = no such curve, though single readings can be large or run the other way.

Experiment: qHTS of pediatric cancer cell lines to identify multiple opportunities for drug repurposing: Primary screen for NB1643 cells (AID 1347099); also: nearly all actives have a fitted effect of over 50% in size
Conditions: NB1643 neuroblastoma viability, CellTiter-Glo luminescence, 48 h; series mostly up to 46 µM
Source text: Drug repurposing or repositioning has been offered as a strategy for drug development in oncology programs. This approach has special potential for childhood cancers and other rare or orphan diseases, where the expected return on new drug development has been a disincentive to pharmaceuticals. […] In this project we exploit the poly-pharmacology of drugs to discover new indications via phenotypic screening of a panel of 19 well-characterized cell lines derived from solid tumors seen in children and adolescents. The goal is to identify approved drugs with previously unrecognized anticancer properties that has the potential to reveal new mechanisms and biological processes involved in carcinogenesis or drug resistance. We employed a titration-based paradigm (quantitative high-throughput screening or qHTS), where all compounds were tested at multiple concentrations for their effect on cell viability. Concentration-response curves (CRCs) were derived directly from the primary screen, and both potency and efficacy values were used to identify compounds with robust bioactivity profiles. We screened the NIH Chemical Genomics Center (NCGC) Pharmaceutical Collection (NPC) and Mechanism Interrogation Plate (MIPE) small molecule collections of approved and investigational compounds against these cell lines; and measured metabolically active cells after 48 hours of compound treatment as a proxy for cell viability. […] Assay Submitter: Nathalia J. Martinez, National Center for Advancing Translational Sciences, National Institutes of Health, Rockville, MD, USA; email: natalia.martinez@nih.gov Shen, M et al. Quantitative high-throughput phenotypic screening of pediatric cancer cell lines identifies multiple opportunities for drug repurposing. Oncotarget 2017 Dec 19;9(4):4758-4772. PMID 29435139.
The cells were obtained from University of North Carolina (UNC), Pediatric Preclinical Testing Program (PPT), and Coriell Institute (CI). qHTS cell viability assay: Cells were assayed in growth media at a density of 500-1,000 cells/well. Five microliters of cells were dispensed into 1,536-well, white, solid-bottom, TC-treated plates (Greiner Bio One) using a multidrop dispenser and incubated at 37 degrees C, 5% CO2, under a humidified atmosphere for 5 hours. Twenty-three nanoliters of compounds and controls (neutral control DMSO or positive control bortezomib at final concentration of 2.3 µM) were subsequently transferred by Kalypsys pintool. For primary screens, the MIPE collection was tested at 11-point dilutions (final concentrations range from 0.78 nM to 46 µM) and the NPC collection at 8-point dilutions (final concentrations range from 0.59 nM to 46 µM). Compounds tested in follow-up screens were assayed at 11-point dilutions. Cells were incubated for 48 hours, followed by addition of 3 µL of CellTiter-Glo (Promega). After a 15 min incubation at room temperature, samples were analyzed for luminescence intensity using a ViewLux High-throughput CCD imager equipped with clear filters.
Potency is read from the fitted curve at half-maximal effect.

Compound	Potency
CCCCCCCCC(=O)NCc1ccc(O)c(OC)c1	1 nM (active)
C[N+](C)(C)CCOC(=O)C(O)(c1ccccc1)c1ccccc1	inactive
COc1cc(N)c(Cl)cc1C(=O)NC1CN2CCC1CC2 (stereo not given)	inactive
C[C@@H]1CN(C2CCC(C#N)(c3ccc(F)cc3)CC2)CC[C@]1(C(=O)O)c1ccccc1 (stereo not given in full)	inactive
C[C@]12CC[C@H]3[C@@H](CCC4=CC(=O)CC[C@@]43C)[C@@H]1CC[C@@H]2C(=O)O	inactive
NC1(c2ccccc2)CCCCC1	inactive
C[C@]12CC[C@H]3[C@@H](CCC4=CC(=O)CC[C@@H]43)[C@@H]1CC[C@@H]2O	inactive
CNC(=O)NC(O)C(Cl)(Cl)Cl (stereo not given)	inactive
CC[C@H](O)C(C[C@H](C)N(C)C)(c1ccccc1)c1ccccc1	inactive
CN(C)C(=O)Oc1cc(OC(=O)N(C)C)cc(C(O)CNC(C)(C)C)c1 (stereo not given)	inactive
C[C@H](N)[C@H](O)c1ccc(O)c(O)c1	inactive
Sc1ccccc1Cl	inactive
CN1CCc2cc(Cl)c(O)cc2[C@H]2c3ccccc3CC[C@@H]21	inactive
O=C(CBr)Nc1ccc(Cl)cc1C(=O)c1ccccc1F	inactive
C[C@]12CC[C@H](O)CC1=CC[C@@H]1[C@@H]2CC[C@]2(C)C(=O)CC[C@@H]12	inactive
O=C(O)Cc1ccccc1	inactive
CCC1(CC)C(=O)NC(=O)NC1=O	inactive
CN1CCC(N(Cc2ccccc2)c2ccccc2)CC1	inactive
CCN(CC)C(C)C(=O)c1ccccc1 (stereo not given)	inactive
Oc1c(Br)cc(Br)cc1Br	inactive

Compound	Potency
O=C(NC(=O)c1c(F)cccc1F)Nc1cc(Cl)c(OC(F)(F)C(F)C(F)(F)F)cc1Cl (stereo not given)	inactive
CN(C)CCc1c[nH]c2ccccc12	inactive
COc1cc(CC(C)N)c(OC)cc1Br (stereo not given)	inactive
C[C@H]1C(=O)O[C@@H]2CCN3CC=C(COC(=O)[C@](C)(O)[C@]1(C)O)[C@H]23	inactive
CCN(CC)Cc1nccn1-c1ccc([N+](=O)[O-])cc1C(=O)c1ccccc1Cl	inactive
NC(=O)OCCCc1ccccc1	inactive
C=CCN1CC[C@]23CCCC[C@H]2[C@H]1Cc1ccc(O)cc13	inactive
C[C@@H]1O[C@@H](O[C@@H]2C=C3CC[C@@H]4[C@H](CC[C@]5(C)[C@@H](c6ccc(=O)oc6)CC[C@]45O)[C@@]3(C)CC2)[C@H](O)[C@H](O)[C@H]1O	6.7 nM (active)
O=c1[nH]c2cc(Cl)ccc2n1C1CCNCC1	inactive
CC[C@H]1C[C@H]2[C@@H]3CCC4=CC(=O)CC[C@@H]4[C@H]3CC[C@]2(C)[C@H]1O	inactive
CC(=O)OC1(c2ccccc2)CCN(CCc2ccccc2)CC1	inactive
C[C@]12CC[C@H]3[C@@H](CC=C4C[C@@H](O)CC[C@@]43C)[C@@H]1CC[C@@H]2O	inactive
Cc1ccc(N=CN(C)C=Nc2ccc(C)cc2C)c(C)c1	inactive
CC[n+]1c(-c2ccccc2)c2cc(N)ccc2c2ccc(N)cc21	11900 nM (active)
CC1COC2(c3ccccc3Cl)c3cc(Cl)ccc3NC(=O)CN12 (stereo not given)	inactive
Cc1nnc2n1-c1sc(CCC(=O)N3CCOCC3)cc1C(c1ccccc1Cl)=NC2	inactive
O=C(N[C@H]1N=C(c2ccccc2F)c2cccc3c2N(CC3)C1=O)c1cc2ccccc2[nH]1	inactive
CCOC(C(=O)OCCN(C)C)(c1ccccc1)c1ccccc1	inactive
CNC(C)Cc1ccccc1OC (stereo not given)	inactive
COP(=O)(OC)OC=C(Cl)Cl	inactive
